# PubChem BioAssay AID372 (MTDP, 2006)
# Screen size: about 100,000 compounds; about 770 (0.77%) were called active. No stated cut-off is given here; in the data, active means inhibition above about 50%; inactive means the rest. Shown is part of a subset that was picked to be rich in actives.
# Target: Gag-Pol polyprotein (Human immunodeficiency virus type 1 group M subtype B (isolate HXB2)) (UniProt P04585)
# Experiment: RNase H inhibition, HIV 1 Gag Pol polyprotein, FRET biochemical assay, screening (AID 372)
# Conditions: HIV-1 RT RNase H, FRET RNA/DNA substrate fluorescence; at 10 µM; active compounds read high
row,SMILES,inhibition
1,O=C(CSc1nc2ccccc2s1)NNC(=S)NC1CCCCC1,56% (active)
2,CCOc1cc(C(=O)NCc2ccccc2OC)cc(OCC)c1OCC,2% (inactive)
3,Cc1cccc2c1[nH]c1nc(N/N=C\c3cccc(O)c3)nnc12,14% (inactive)
4,COc1cc(C)cc2oc(=O)c(Cc3ccccc3)c(C)c12,22% (inactive)
5,O=C(COC(=O)c1ccc2c(c1)OCCO2)c1ccc(-c2ccccc2)cc1,14% (inactive)
6,COc1ccccc1CC(=O)Nc1ccc(C)c(Cl)c1,5% (inactive)
7,O=C(Nc1ccc(NC(=O)c2sc3ccccc3c2Cl)cc1)c1ccccc1,53% (active)
8,COc1ccc(-n2cccc2/C=C2\C(=O)NC(=S)N(c3ccc(Br)cc3)C2=O)cc1,32% (inactive)
9,Cc1c(Cl)cccc1-c1ccc(C(=O)Nc2ccc(-c3nc4ccccc4o3)cc2)o1,54% (active)
10,Cc1ccc(NC(=O)C(C(C)C)N2C(=O)c3ccccc3C2=O)c(C)c1 (centres undefined),12% (inactive)
11,COc1ccc(-n2cccc2/C=C2/SC(=O)N(C)C2=O)cc1,53% (active)
12,O=C1NC(=Nc2cccc(Cl)c2Cl)S/C1=C\c1ccc(F)cc1,22% (inactive)
13,CCOc1ccc(NC(=S)NC(=O)c2ccc(F)cc2)c([N+](=O)[O-])c1,7% (inactive)
14,Clc1cccc(OCCCN2CCOCC2)c1Cl,2% (inactive)
15,O=[N+]([O-])c1ccc(N/N=C/c2cc([N+](=O)[O-])ccc2O)cc1,10% (inactive)
16,O=C(N/N=C/c1coc2ccccc2c1=O)c1cc(O)cc(O)c1,55% (active)
17,CCOc1ccc(C(=O)NC(=S)Nc2ccc3oc(-c4cccc(F)c4)nc3c2)cc1[N+](=O)[O-],58% (active)
18,COc1cc(/C=C/C(=O)c2c(-c3ccccc3)c3cc(Cl)ccc3[nH]c2=O)cc(OC)c1OC,3% (inactive)
19,Cc1ccc2oc(-c3cccc(NC(=O)c4ccc(-c5ccc([N+](=O)[O-])cc5)o4)c3C)nc2c1,20% (inactive)
20,Cc1ccc(C)n1-c1ccc(CC(=O)O)cc1,47% (inactive)
21,COc1ccc2c(c1)-c1c(ssc1=S)C(C)(C)N2C(=O)c1ccccc1Br,27% (inactive)
22,CC(c1ccccc1)C1CC(=O)N(c2ccc(I)cc2)C1=O (centres undefined),54% (active)
23,N#C/C(=C/c1cn(-c2ccccc2)nc1-c1cc2ccccc2oc1=O)C(N)=O,8% (inactive)

row,SMILES,inhibition
1,CN=C(Nc1ccc2c(c1)OCO2)SC1CC(=O)N(c2ccc(Cl)cc2)C1=O (centres undefined),12% (inactive)
2,O=C(N/N=C/c1cccc(Br)c1)C(=O)N1CCCC1,15% (inactive)
3,C=CCC(C(=O)c1ccccc1)C(=O)C(C)(C)OC (centres undefined),7% (inactive)
4,Cn1c(/C=C/c2cccc(Oc3ccccc3)c2)c([N+](=O)[O-])c(=O)n(C)c1=O,54% (active)
5,C=CCc1cccc(/C=N/c2nc3ccccc3n2CCC)c1O,17% (inactive)
6,COc1ccc(-c2cc(C(=O)Nc3cccc(Cl)c3)c3ccccc3n2)cc1OC,14% (inactive)
7,COc1cc(C=O)ccc1OCCCCOc1cccc(Oc2ccccc2)c1,44% (inactive)
8,Cc1cc(Cl)ccc1OCC(=O)Nc1cc(Cl)c(Cl)cc1Cl,5% (inactive)
9,Cc1ccc(C)c(N(CC(=O)Nc2c(C)n(C)n(-c3ccccc3)c2=O)S(=O)(=O)c2ccccc2)c1,3% (inactive)
10,CC1CCN(Cc2c(O)ccc3c(=O)c(-c4ccc(Cl)cc4)coc23)CC1,0% (inactive)
11,O=C(Sc1nnnn1-c1ccccc1)c1ccccc1Br,0% (inactive)
12,O=C(Nc1ccc(Cl)c(-c2nc3ccccc3o2)c1)c1ccc(Br)cc1,55% (active)
13,CCOc1cc(/C=C(\C#N)c2nc3ccccc3s2)ccc1O,16% (inactive)
14,CCN(CC)C(=O)C(=O)N/N=C/c1ccco1,5% (inactive)
15,O=C1NC(=Nc2cccc(Cl)c2Cl)S/C1=C\c1ccccc1,12% (inactive)
16,Cc1cc(Oc2cc(NC(=O)c3cc(-c4ccccc4)nc4ccccc34)cc([N+](=O)[O-])c2)ccc1Cl,0% (inactive)
17,CN1C(=O)/C(=C\c2cccc(OCc3ccc(Cl)cc3Cl)c2)SC1=S,11% (inactive)
18,Clc1cccc(NCc2ccncc2)c1,2% (inactive)
19,COc1cc(C2NC(=O)NC(C)=C2C(=O)OCc2ccc3c(c2)OCO3)cc(OC)c1OC (centres undefined),9% (inactive)
20,Cc1cc(/C=N/O)c(C)n1-c1ccc(N(C)C)cc1,11% (inactive)
21,CCOc1cc(C(=S)N2CCCCC2)cc(Br)c1O,56% (active)
22,COc1cc(OC)c(NC(=O)C(Cl)(Cl)Cl)cc1Cl,2% (inactive)
23,O=C(NC(=S)Nc1cccc(-c2nc3cc(Cl)ccc3o2)c1)c1ccc(F)cc1,57% (active)

row,SMILES,inhibition
1,O=C(NCCSc1ccccn1)c1ccc([N+](=O)[O-])cc1,0% (inactive)
2,COc1ccc(C=Nc2ccc(C)c(F)c2)cc1OC,6% (inactive)
3,COc1cc(/C=C2\SC(=S)NC2=O)cc(Cl)c1OS(=O)(=O)c1ccccc1,11% (inactive)
4,Cc1cc(C)c(N/C=C(\C#N)c2nc(-c3ccc(Cl)cc3Cl)cs2)c(C)c1,27% (inactive)
5,CCOc1cccc(N2C(=O)/C(=C/c3ccc(I)o3)C(=O)NC2=S)c1,39% (inactive)
6,COc1ccc(C(=O)NC(=S)Nc2ccc(S(=O)(=O)N=C(N)N)cc2)cc1,2% (inactive)
7,O=C1c2ccccc2NC(c2ccccc2O)N1Cc1ccco1 (centres undefined),5% (inactive)
8,O=C(N/N=C/c1ccc(/C=N/NC(=O)c2ccc([N+](=O)[O-])cc2)cc1)c1ccc([N+](=O)[O-])cc1,0% (inactive)
9,O=C(Nc1ccccc1)c1ccccc1C(=O)OCCCCCc1cccs1,1% (inactive)
10,COc1ccc(C(=O)NC(=S)Nc2ccc3oc(-c4ccccc4Cl)nc3c2)cc1OC,14% (inactive)
11,CCOC(=O)C(CC)P(=O)(c1ccccc1)c1ccccc1 (centres undefined),0% (inactive)
12,C=CCc1ccc(OCCOCCOc2ccc(C)cc2I)c(OC)c1,13% (inactive)
13,Cc1cccc(-c2nc3cc(NC(=O)Cc4ccc(Cl)cc4)ccc3o2)c1,53% (active)
14,COc1ccc(S(=O)(=O)Oc2cccc(/C=C3\SC(=S)NC3=O)c2)cc1,20% (inactive)
15,COc1ccc(C(=O)NC(=S)Nc2cc(-c3nc4ccccc4[nH]3)ccc2C)cc1[N+](=O)[O-],18% (inactive)
16,Cc1ccc([N+](=O)[O-])cc1NC(=O)COc1ccc(Cl)cc1C,13% (inactive)
17,O=C(NCc1ccco1)c1ccc(-c2cc(Cl)ccc2Cl)o1,31% (inactive)
18,CCOCCOC(=O)C1=C(C)NC2=C(C(=O)CCC2)C1c1ccc(CC)cc1 (centres undefined),12% (inactive)
19,O=C(Nc1ccc(Cl)cc1)c1cccc(N2C(=O)c3cccnc3C2=O)c1,0% (inactive)
20,Cc1cc(C)c2oc(-c3ccc(C)c(NC(=S)NC(=O)c4cccc(F)c4)c3)nc2c1,0% (inactive)
21,COc1cc(NC(=O)c2ccc(Cl)c([N+](=O)[O-])c2)ccc1NC(=O)c1ccco1,5% (inactive)
22,CCOC(=O)c1c(N)sc2c1CCc1ccccc1-2,51% (active)
23,COc1ccc2ccccc2c1/C=C1/SC(NC(C)=O)=NC1=O,52% (active)

row,SMILES,inhibition
1,C=CCOc1ccc(-c2nc3sc4c(c3c(=O)[nH]2)CCCC4)cc1OC,30% (inactive)
2,Cc1cccc(/C=N/NC(=O)c2cc(O)cc(O)c2)c1,0% (inactive)
3,CCOC(=O)C1=C(C)N=c2s/c(=C\c3ccc(-c4ccc([N+](=O)[O-])cc4)o3)c(=O)n2C1c1ccc2c(c1)OCO2 (centres undefined),41% (inactive)
4,CCOC(=O)C1=c2s/c(=C\c3ccc(O)c(OCC)c3)c(=O)n2C(N)=C(C#N)C1c1ccc(O)c(OCC)c1 (centres undefined),4% (inactive)
5,N#C/C(=C/Nc1cc(Cl)cc(Cl)c1)c1nc(-c2ccc3c(c2)OCO3)cs1,39% (inactive)
6,CC1=C(C(=O)OCCOc2ccccc2)C(c2ccc(O)cc2)C2=C(CC(c3ccccc3)CC2=O)N1 (centres undefined),9% (inactive)
7,CCC1CCc2c(sc(NC(=O)CCC(=O)O)c2C#N)C1 (centres undefined),2% (inactive)
8,O=C(COc1ccc2ccccc2c1)N/N=C/c1ccccc1,4% (inactive)
9,O=C1C=CC(=NS(=O)(=O)c2ccccc2)C=C1,56% (active)
10,O=C(Cc1csc(-c2ccccc2)n1)Nc1nccs1,0% (inactive)
11,O=c1[nH]c(O)c(/C=C2\C=Nc3ccccc32)[nH]1,0% (inactive)
12,O=C(NCCCN1CCOCC1)/C(=C/c1ccc(-c2ccc(Cl)cc2)o1)NC(=O)c1ccccc1,0% (inactive)
13,O=S(=O)(NC1CCCCCCC1)c1ccc(F)cc1,7% (inactive)
14,CCOc1ccc(Cc2c(O)n(-c3ccccc3)c(=S)[nH]c2=O)cc1,18% (inactive)
15,O=C(Nc1cccc(O)c1)c1cc2nc(-c3ccc(Cl)cc3)cc(C(F)(F)F)n2n1,11% (inactive)
16,COc1cccc(C(=O)Nc2ccc(O)c(-c3nc4cc(C)ccc4o3)c2)c1,5% (inactive)
17,O=C(Nc1ccccc1-c1nc2ccccc2[nH]1)c1ccc([N+](=O)[O-])cc1,44% (inactive)
18,Cc1cc(=O)oc2cc(OC(=O)CCCOc3ccc(Cl)cc3Cl)ccc12,18% (inactive)
19,COc1ccc(C(=O)NC(NC(=O)c2ccc(OC)c(OC)c2)c2ccc(Br)cc2)cc1OC,6% (inactive)
20,O=C(CSc1nc2ccc(N3C(=O)c4ccccc4C3=O)cc2s1)Nc1ccc(Br)cc1,28% (inactive)
